# Experimental data from PubChem BioAssay AID1794835 (Parasite Biology Lab, Institute for Biomedicine and …, 2023).
# The campaign covered roughly 2,500 compounds. About 45 (2%) were called active. Cut-off read from the data, not from the text of the source: active = inhibition mostly above about 45% (no sharp cut-off); inactive = mostly below about 37%. What follows is part of a selection rich in actives, with near analogues and random picks from the rest.
# Experiment: anti-Giardia activity of synthetic compounds – Compounds Australia Scaffold Library subset, 24/48 h, primary screen (AID 1794835);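 for inhibition: 0% = parasite counts in DMSO vehicle wells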
# Settings: Giardia lamblia BRIS/91/HEPU/1279 trophozoite counts, imaging, at 10 µM
# [1] = measured here: growth inhibition at 24 h, stronger effect = higher value
structure (smiles),measurement,setting,value
Cc1nc(C2(NC(=O)CCc3ncc(-c4ccccc4F)o3)CCCCC2)no1,inhibition,,inactive
Cc1ccc(NC(=O)c2nnc(C3CCCN3C(=O)NC3CCCC3)s2)cc1 (stereo not drawn),inhibition,stronger effect = higher value,4.4% (inactive)
same,inhibition,[1],1%
CCN(Cc1cccs1)C(=O)CN1CCC(n2c(=O)[nH]c3ccccc32)CC1,inhibition,,inactive
O=C(CN1C(=O)COc2ccc(C(=O)N3CCCCC3)cc21)NCc1ccccc1,inhibition,,inactive
Cc1ccc(NC(=O)CN2C(=O)C3CCCCN3c3ccc(C(=O)N4CCCC4)cc32)cc1 (stereo not drawn),inhibition,stronger effect = higher value,62.4% (active)
same,inhibition,[1],35.5%
CN1CCN(CCNC(=O)CN2C(=O)C3CCCCN3c3ccc(C(=O)N4CCCC4)cc32)CC1 (stereo not drawn),inhibition,stronger effect = higher value,13% (inactive)
same,inhibition,[1],11.7%
O=C(NCCCN1CCN(c2ccccc2)CC1)c1noc2c1CCCCC2,inhibition,stronger effect = higher value,9.7% (inactive)
Cc1cccc(CC(=O)N2CCN(c3nc4cccnc4n(Cc4ccccc4)c3=O)CC2)c1,inhibition,stronger effect = higher value,38.8% (inactive)
same,inhibition,[1],12.1%
CCN1CCCc2cc(C(=O)N3CCOCC3)sc21,inhibition,,inactive
Cc1nccc2[nH]c(=O)c(C(=O)NCCCN(C)C3CCCCC3)cc12,outcome,,inactive
same,inhibition,[1],0.2%
CCC1Cn2c(C(=O)NCCN(C)C3CCCCC3)cc3cccc(c32)O1 (stereo not drawn),inhibition,stronger effect = higher value,53.7% (active)
same,inhibition,[1],13.8%
Cc1cc(C)c2c(=O)n(CC(=O)Nc3ccc(Br)cc3)c(=O)n(C)c2n1,outcome,,inactive
same,inhibition,[1],4.9%
CCC1CCCCN1C(=O)Cn1c(C(=O)OC)cc2occc21 (stereo not drawn),inhibition,stronger effect = higher value,8.8% (inactive)
CCc1nnc2c3ccccc3nc(N3CCN(c4cccc(Cl)c4)CC3)n12,inhibition,stronger effect = higher value,73.1% (active)
same,inhibition,[1],33.5%
CC(C)C(=O)N1CCN(c2nc3ccccc3c3nnc(-c4cccs4)n23)CC1,inhibition,,inactive
Cc1cc2n(n1)CCCN2CC(=O)N1CCN(c2cccc(Cl)c2)CC1,inhibition,stronger effect = higher value,5.3% (inactive)
O=C1CC(C(=O)N2CCN(c3ccccc3F)CC2)CN1Cc1ccccc1 (stereo not drawn),inhibition,,inactive
COc1cccc(CCC(=O)N2CCCC(c3nnc4n3CCCCC4)C2)c1 (stereo not drawn),inhibition,stronger effect = higher value,2.6% (inactive)
same,inhibition,[1],2.1%
O=c1c2cnc(N3CCCCC3)nc2ccn1CCc1ccccc1,inhibition,,inactive
O=C(c1ccco1)N1CCC(NS(=O)(=O)c2ccc(Cl)cc2)CC1,outcome,,inactive
same,inhibition,[1],0.2%
O=C(Nc1ccccc1)c1cc(-c2cccs2)n(C2CCS(=O)(=O)C2)n1 (stereo not drawn),inhibition,stronger effect = higher value,1.7% (inactive)
same,inhibition,[1],9.1%
Cc1cccc(-c2noc(Cn3cccn3)n2)c1,outcome,,inactive
same,inhibition,[1],3.8%
Cc1ccc(S(=O)(=O)NC2CCN(C(=O)Cc3ccc(Br)cc3)CC2)cc1,inhibition,stronger effect = higher value,3.1% (inactive)
same,inhibition,[1],2%
O=C(C1CCN(S(=O)(=O)c2ccccc2)CC1)N1CC=C(c2ccccc2)CC1,outcome,,inactive
same,inhibition,[1],1%
Cc1ccnc(N2CCCC(C(=O)N3CC=C(c4ccccc4)CC3)C2)n1 (stereo not drawn),inhibition,stronger effect = higher value,46.1% (active)
same,inhibition,[1],18%
Cc1ccnc(N2CCCC(C(=O)NC3CCCC3)C2)n1 (stereo not drawn),inhibition,stronger effect = higher value,10.9% (inactive)
same,inhibition,[1],2.5%
O=c1c2ccsc2ncn1Cc1nc(Cc2ccccc2)no1,inhibition,,inactive
CC(NC(=O)Cc1csc(Cc2ccccn2)n1)c1ccc(F)cc1 (stereo not drawn),outcome,,inactive
same,inhibition,[1],5.1%
Cc1ncc([N+](=O)[O-])n1Cc1csc(Cc2ccccc2)n1,inhibition,stronger effect = higher value,67% (active)
same,inhibition,[1],30.1%
O=C(Cc1ccccc1)NCc1nc(-c2ccc3c(c2)nnn3C2CCCC2)no1,inhibition,,inactive
O=C(NCc1cccc(C(F)(F)F)c1)C1CCCN(c2nccnc2Oc2ccccc2)C1 (stereo not drawn),inhibition,stronger effect = higher value,15.6% (inactive)
COc1ccc(CNC(=O)N2CCC(c3ccn4ncc(C(=O)N5CCOCC5)c4c3)CC2)cc1,inhibition,stronger effect = higher value,0.7% (inactive)
same,inhibition,[1],3.8%
CCCCN(CCCC)S(=O)(=O)c1ccc2c(c1)CCCC(=O)N2,inhibition,stronger effect = higher value,27.2% (inactive)
same,inhibition,[1],13.8%
COCCCN(Cc1ccco1)C(=O)Cn1cnc2onc(-c3ccc(Cl)cc3)c2c1=O,inhibition,,inactive
CCCn1nc(C(=O)N2CCCN(C(C)=O)CC2)ccc1=O,inhibition,,inactive
NCc1c2n(c(=O)n(CC(=O)Nc3ccc4c(c3)OCCO4)c1=O)CCCCC2,inhibition,,inactive
CCNS(=O)(=O)c1cc(-c2ccc(=O)n(CC)n2)sc1C,inhibition,,inactive
Cc1sc(C(=O)N2CCCC2)c2ncnc(NCc3ccc(F)c(Cl)c3)c12,inhibition,stronger effect = higher value,23.9% (inactive)
same,inhibition,[1],14.4%
CCc1nc(-c2cc(S(=O)(=O)NCc3ccccc3)c(C)s2)no1,inhibition,,inactive
Cc1cccc(CNS(=O)(=O)c2cc(-c3csc(C)n3)sc2C)c1,inhibition,stronger effect = higher value,63.6% (active)
same,inhibition,[1],21.2%
CCc1nc(-c2cc(S(=O)(=O)NCc3ccc(F)c(Cl)c3)c(C)s2)cs1,inhibition,stronger effect = higher value,43.9% (active)
same,inhibition,[1],15.2%
Cc1sc(-c2ccc(=O)[nH]n2)cc1S(=O)(=O)NCc1cccnc1,inhibition,,inactive
CN1CCN(CC2CCN(C(=O)Cc3cccc4ccccc34)CC2)CC1,inhibition,stronger effect = higher value,17.7% (inactive)
COc1cccc(-c2noc(Nc3cccc(C)c3)n2)c1,outcome,,inactive
same,inhibition,[1],3.1%
COc1cccc(Nc2nc(N3CCN(c4ccccc4)CC3)nc3c2cnn3C)c1,inhibition,stronger effect = higher value,5.8% (inactive)
same,inhibition,[1],6.1%
COc1cccc(Nc2c3c(nc4ccccc24)CCC3)c1,inhibition,stronger effect = higher value,62.3% (active)
same,inhibition,[1],22%
Fc1cccc(Nc2c3c(nc4ccccc24)CCC3)c1,inhibition,stronger effect = higher value,55.5% (active)
same,inhibition,[1],2.3%
CCc1cccc(NC(=O)C2CCCN(S(=O)(=O)c3c(C)noc3C)C2)c1 (stereo not drawn),outcome,,inactive
same,inhibition,[1],13.3%
O=C1CSCN1CC(=O)N1CCCCC1c1cc2ccccc2[nH]1 (stereo not drawn),inhibition,,inactive
COc1ccc(C2=Nc3ccccc3N(CC(=O)Nc3cccc(F)c3)C(=O)C2)cc1,inhibition,stronger effect = higher value,40.3% (active)
same,inhibition,[1],12.6%
COc1ccc(-n2ccn(CC(=O)Nc3cccc(F)c3)c2=O)cc1,inhibition,,inactive
COc1ccc(C2=Nc3ccccc3N(Cc3cccc(F)c3)C(=O)C2)cc1,inhibition,stronger effect = higher value,30.2% (inactive)
same,inhibition,[1],8.7%
CNC(=O)N1C[C@@H](CN(C)C)[C@@H](C2CCN(CCC(C)C)CC2)C1,outcome,,inactive
same,inhibition,[1],13.1%
COc1ccc(CNS(=O)(=O)c2ccc3onc(C(=O)N4CCCCC4)c3c2)cc1OC,outcome,,inactive
same,inhibition,[1],3.7%
CC(=O)c1c(C)[nH]c(C(=O)Nc2nc(-c3ccco3)c(-c3ccco3)s2)c1C,inhibition,stronger effect = higher value,52.8% (active)
same,inhibition,[1],25%
CCN1CCc2nc(NC(=O)c3ccccc3)sc2C1,inhibition,,inactive
O=C(NCc1ccccc1)c1cc(-c2ccco2)on1,inhibition,,inactive
Cc1ccc(NC(=O)c2ncoc2-c2ccco2)cc1Cl,inhibition,,inactive
O=C(Nc1nc(-c2ccco2)c(-c2ccco2)s1)c1ccccc1,inhibition,stronger effect = higher value,71.2% (active)
same,inhibition,[1],27.2%
